# Source: PubChem BioAssay (Broad Institute)
# The list is not random: actives were taken first. Their share in the collection is about 0.64%.
# ERp5 block = inhibitors of human ERp5 | Q15084 | ERp5 insulin aggregation, absorbance 650 nm, 90 min | inhibition, % at 9.99 µM | 0.05% of 350,000 active | AID 651711;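 active means mean replicate inhibition above about 25%, with every replicate also reaching it, limit read from the data, passing the limit was not always enough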
# Target sequence (Q15084 whole entry, looked up): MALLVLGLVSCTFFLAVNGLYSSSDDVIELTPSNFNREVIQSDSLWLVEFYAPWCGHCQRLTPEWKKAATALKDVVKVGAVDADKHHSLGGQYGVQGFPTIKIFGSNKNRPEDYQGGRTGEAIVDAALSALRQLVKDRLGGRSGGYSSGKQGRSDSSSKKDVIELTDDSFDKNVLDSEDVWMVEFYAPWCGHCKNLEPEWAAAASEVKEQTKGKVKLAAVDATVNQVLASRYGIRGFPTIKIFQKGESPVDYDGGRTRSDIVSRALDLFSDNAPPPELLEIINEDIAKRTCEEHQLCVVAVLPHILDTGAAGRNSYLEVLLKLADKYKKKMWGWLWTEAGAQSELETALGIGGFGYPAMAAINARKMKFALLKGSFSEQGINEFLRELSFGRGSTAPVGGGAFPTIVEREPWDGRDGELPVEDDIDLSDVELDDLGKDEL
# AI-2 QS modul = modulators of Vibrio harveyi AI-2 quorum sensing system | 0.4% of 300,000 active | activity change, % at 7.5 µM | Vibrio harveyi JMH597 AI-2 luminescence/OD600 ratio, 9 h; stronger effect = lower value; strain lacks LuxN and CqsS sensors; 0 = neutral-control median; in the data active means activity change below about -75%, passing the limit was not always enough;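 further: luminescence divided by OD600 gain over 9 h not by final OD600 alone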
# PvdQ inh = P. aeruginosa PvdQ acylase inhibition; purified PvdQ acylase, fluorescence plate reader; inhibition, % at 10 µM; 0.063% of 340,000 active; AID 488965; in the data active means inhibition above about 30%, passing the limit was not always enough
# Vif imaging = inhibitors of HIV Vif. HEK293T cells, Vif self-association by quenched fluorescence, imaging, 24 h. AID 602346. inhibition, % at 7.49 µM. 0.35% of 340,000 active; in the data active means inhibition above about 50%, passing the limit was not always enough
# PDI inh = inhibitors of human protein disulfide isomerase; P07237; PDI insulin aggregation turbidity, A650, 90 min; inhibition, % at 10 µM; 0.052% of 350,000 active;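 active means mean inhibition across replicates of 30% or more, whatever share of single replicates reach that level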
# A number is an active result; n = inactive; x = no result shown; ! = not active in a repeat.
SMILES,ERp5 block,AI-2 QS modul,PvdQ inh,Vif imaging,PDI inh
O=S(=O)(Nc1ccc(N2CCCCC2)cc1)c1cccs1,x,n,n,n,n
CO[C@H](CN(C)Cc1nccs1)[C@@H](C)CN([C@@H](C)CO)S(=O)(=O)c1ccc(C)cc1,n,x,x,x,x
c1ccc(CSc2nnc(-c3c[nH]c4ccccc34)o2)cc1,x,-81.9,n,n,n
CC(C)CC#Cc1cnc2c(c1)C(=O)N([C@H](C)CO)C[C@H](C)[C@H](CN(C)Cc1ccccc1C(=O)O)O2,37,x,x,x,x
C[C@@H]1CN([C@@H](C)CO)C(=O)Cc2cc(NC(=O)Nc3ccc(C(F)(F)F)cc3)ccc2O[C@@H]1CN(C)Cc1ccc(Cl)c(Cl)c1,49.9,x,x,x,x
Cc1noc(C)c1S(=O)(=O)Nc1ccc2c(c1)CC(=O)N([C@@H](C)CO)C[C@H](C)[C@H](CN(C)C(=O)Nc1ccc(F)cc1)O2,n,x,x,x,x
COCCCn1c(=O)/c(=C\c2ccccc2OC(F)F)s/c1=C(/C#N)C(N)=O,n,n,n,139,n
C[C@H](CO)N1C[C@H](C)[C@@H](CN(C)Cc2ccccn2)Oc2ncc(C#Cc3cccc(F)c3)cc2C1=O,n,x,x,x,x
Cc1ccc(/C=C2/CNC/C(=C/c3ccc(C)cc3)C2=O)cc1,n,x,n,120,n
Nc1cc[n+](CC(=O)c2ccc3c(c2)OCCO3)cc1,n,n,n,82,n
Cc1noc(C)c1NC(=O)Nc1ccc2c(c1)C(=O)N([C@H](C)CO)C[C@@H](C)[C@@H](CN(C)C(=O)Nc1ccc(F)cc1)O2,51,x,x,x,x
O=C(CCCOc1ccccc1)NNC(=O)c1ccncc1,n,x,n,n,n
CCCCc1ccc(S(=O)(=O)Nc2nnc(C)s2)cc1,n,-98,n,n,n
COCC(=O)N(C)C[C@@H]1Oc2ncc(-c3ccc(C#N)cc3)cc2C(=O)N([C@H](C)CO)C[C@@H]1C,n,x,x,x,x
Cc1noc(C)c1NC(=O)Nc1ccc2c(c1)CC(=O)N([C@H](C)CO)C[C@@H](C)[C@@H](CN(C)S(=O)(=O)c1cccs1)O2,n,x,x,x,x
NS(=O)(=O)c1cccc(NC(=S)NC(=O)c2cccc([N+](=O)[O-])c2)c1,n,n,n,n,n
C[C@@H]1CN([C@H](C)CO)C(=O)c2cc(C#CCN(C)C)cnc2O[C@H]1CN(C)Cc1cccc(F)c1,57,x,x,x,x
COc1ccc2oc(-c3ccc(C)c(NC(=O)c4ccc(N5CCOCC5)c([N+](=O)[O-])c4)c3)nc2c1,x,n,n,73,n
COC(=O)[C@@H]1[C@@H](CO)[C@@H]2Cn3c(ccc(-c4ccncc4)c3=O)[C@@H]2N1CC1CCCC1,n,x,x,x,x
Cc1ccc(C(=O)NC(=S)NNC(=O)c2ccc([N+](=O)[O-])cc2)cc1,n,-85.9,n,n,n
COC(=O)c1ccc(/C=C(\C#N)c2ccccn2)cc1,n,n,70.6,n,n
C[C@H]1CN([C@@H](C)CO)C(=O)c2cc(NC(=O)c3ccncc3)ccc2O[C@@H]1CN(C)C(=O)Nc1ccc(C(F)(F)F)cc1,n,x,x,x,x
O=C(Nc1ccccc1C(=O)N1CCCCCC1)c1ccccc1,n,n,n,71,n
O=C(COc1ncnc2ccccc12)Nc1ccc(S(=O)(=O)N2CCOCC2)cc1,n,-92,n,n,n
Cc1sc2ncnc(OCC(=O)N3CCN(S(=O)(=O)c4ccc(Cl)cc4)CC3)c2c1C,x,n,n,n,n
SMILES,ERp5 block,AI-2 QS modul,PvdQ inh,Vif imaging,PDI inh
O=C(N[C@@H]1CC[C@H](CC(=O)N2CCCCC2)O[C@@H]1CO)c1cccc(F)c1,n,x,x,x,x
COc1cc(-c2cnc3c(NC=O)cc(-c4cccc(NC(C)=O)c4)cn23)cc(OC)c1OC,n,x,x,72.7,n
CC(=O)c1ccc(OCc2cc(C(=O)N3CCCCC3c3cccnc3)no2)cc1 (stereo not given),n,n,n,n,33
NCCCCCC(=O)Nc1ccncc1,n,n,n,59.9,n
C/C=C/c1ccc([C@H]2[C@H](CO)N(C(C)=O)C23CN(C(=O)c2ccncc2)C3)cc1,n,x,x,x,x
Cc1ccc(CNC(=O)c2ccc(S(=O)(=O)N3CCCCCC3)cc2)cc1,n,x,x,n,n
Cc1ccc(NC(=O)OCc2cccs2)cc1,x,-90,x,x,x
O=C(COc1ncnc2ccccc12)Nc1cccc(S(=O)(=O)N2CCOCC2)c1,x,n,n,n,n
COc1ccc(/C=C/C(=O)NC(=S)NNC(=O)c2cccs2)cc1,n,n,n,67,n
C[C@@H]1CN([C@@H](C)CO)C(=O)c2cc(C#CC3(O)CCCC3)cnc2O[C@H]1CN(C)C(=O)Cc1cccnc1,28,x,x,x,x
Cc1ccc(NC(=O)CN2C(=O)NC3(CCc4ccccc43)C2=O)cc1 (stereo not given),n,-90,n,n,n
CCCCn1c(SCC(=O)Nc2ccc(C)c(S(=O)(=O)N3CCOCC3)c2)nnc1C(CC)N(C)C (stereo not given),n,n,n,n,32
C[C@@H]1CN([C@@H](C)CO)C(=O)c2cc(NS(=O)(=O)c3ccccc3)ccc2O[C@H]1CN(C)C(=O)Nc1ccc2c(c1)OCO2,58,x,x,x,x
Cc1ccc(NC(=O)CN2C(=O)NC3(CCc4ccccc43)C2=O)cc1Cl (stereo not given),x,-90,n,n,n
COc1cc(-c2cnc3c(NC=O)cc(-c4ccccc4Cl)cn23)cc(OC)c1OC,n,x,x,58.3,n
Cc1ccc(CCC(=O)Nc2ccc(S(N)(=O)=O)cc2)o1,x,n,n,n,n
C[C@H]1CN([C@@H](C)CO)C(=O)Cc2cc(NC(=O)Nc3cccc4ccccc34)ccc2O[C@@H]1CN(C)Cc1ccc(C(F)(F)F)cc1,n,x,x,x,x
COc1ccc(CCNC(=O)c2nc(-c3cccs3)no2)cc1OC,n,n,n,n,n
COCC(=O)N1C[C@H]2[C@@H](c3ccccc31)[C@H](CO)N2C(=O)C1CCOCC1,n,x,x,x,x
O=C(Nc1ccccc1C(=O)O)c1cccc(C(=O)Nc2ccccc2C(=O)O)c1,n,n,n,110,n
CCOC(=O)c1csc(-c2ccc([N+](=O)[O-])cc2)n1,n,n,n,n,n
O=C(CCS(=O)(=O)c1ccccc1)Nc1ccc(S(=O)(=O)Nc2nccs2)cc1,n,x,n,n,n
C[C@H]1CN([C@@H](C)CO)C(=O)c2cc(-c3cccnc3)cnc2O[C@H]1CN(C)C(=O)Cc1cccnc1,n,x,x,x,x
CO[C@@H]1CN(C)C(=O)c2cc(NS(C)(=O)=O)ccc2OC[C@H](C)N(C(=O)C2CC2)C[C@H]1C,n,x,x,x,x
CCOc1cccc(C(=O)Nc2ccc3oc(Cc4ccc(Cl)cc4)nc3c2)c1,n,n,n,56.4,n
O=C(O)C1C(c2ccccc2)C(C(=O)Oc2ccc(O)cc2)C1c1ccccc1 (stereo not given),x,n,n,n,46
Cc1ncoc1C(=O)N1CCCC(C(=O)c2ccc(Oc3ccccc3)cc2)C1 (stereo not given),n,n,n,61.4,n
